Data as given in PubChem BioAssay (NCATS).
Records with an inconclusive call do not appear. A call without a number means that no potency is given here. Activity calls are given as the source filed them. Unless noted, calls follow the shape of the dose curve; as a rule, active = well fitted curve in the direction sought with a large enough effect; inconclusive = small, poorly fitted or top-dose-only effect, or another doubt; inactive = no such curve, though single readings can be large; an effect the other way counts as inactive or inconclusive.

Tests used:
[1] = qHTS assay to identify small molecule inhibitors of chordoma cells - UCH-2 (AID 1259356); also: series mostly up to about 46 µM
[2] = P-glycoprotein substrates identified in KB-8-5-11 adenocarcinoma cell line, qHTS therapeutic library screen (AID 1346987); also: nearly all actives have a fitted effect of over 65% in size; also: potency is read from the fitted curve at half-maximal effect
In short: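 In this qHTS, P-gp-rich KB-8-5-11 cells received library compounds across a concentration range. Viability was quantified by luminescence after 72 h at 37 degree C.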

[3] = Natriuretic polypeptide receptor (hNpr1) antagonism - Pilot counterscreen GloSensor control cell line (AID 1347045; calls by dose curve; also: series mostly up to about 38 µM)
In short: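 HEK293 cGMP-sensor cells; 2% GloSensor reagent 2 h RT; LOPAC compounds in 1:5 titrations 30-50 min; 50 uM SNP 20 min; luminescence pre-read and post-read.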

[4] = P-glycoprotein substrates identified in KB-3-1 adenocarcinoma cell line, qHTS therapeutic library screen (AID 1346986); also: nearly all actives have a fitted effect of over 60% in size
In short: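 Dose-response cytotoxicity, KB-3-1 vs P-gp-high KB-8-5-11, no colchicine in assay medium. Read: CellTiter-Glo at 72 h.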

[5] = Identifying Small Molecule Inhibitors of Pancreatic Cancer Stem Cells (SN12C, Adherent) (AID 1259358);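 also: cell survival measured after 48 h of compound exposure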; also: potency is read from the fitted curve at half-maximal effect
In short: (§1)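 Pre-formed 14-day tumor spheroids or adherent cells dosed and incubated 48 h, 37C, 5% CO2. Viability assessed by CellTiter-Glo.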

[6] = Identifying Small Molecule Inhibitors of Pancreatic Cancer Stem Cells (SN12C, Spheroid) (AID 1259360); conditions: Potency: SN12C spheroid viability; also: potency is read from the fitted curve at half-maximal effect
In short: (§2)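 Viability is scored by CellTiter-Glo luminescence 48 h after dosing, expressed as percent activity against vehicle and no-cell references. Spheroid formats rely on cells cultured 14 days in stem cell media beforehand.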

[7] = Identifying Small Molecule Inhibitors of Pancreatic Cancer Stem Cells (A278, Adherent) (AID 1259361);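 also: viability read after 48 h compound exposure; nearly all actives have a fitted effect of over 35% in size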
In short: as §1

[8] = Identifying Small Molecule Inhibitors of Pancreatic Cancer Stem Cells (A2780, Spheroid) (AID 1259357); conditions: Potency: A2780 spheroid viability; also: potency is read from the fitted curve at half-maximal effect;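 also: spheroids pre-formed over 14 days in stem cell medium on hydrogel; compound exposure lasted 48 h before the ATP luminescence read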
In short: as §2

[9] = Identifying Small Molecule Inhibitors of Pancreatic Cancer Stem Cells (Panc1, Adherent) (AID 1259362); conditions: Potency: viability;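 also: compound exposure lasted 48 h before the viability read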
In short: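 Adherent (2D) versus sphere (3D) formats; spheres generated 14 d in SCM beforehand. Compound transferred by pin tool after 4 h, 48 h incubation, CellTiter-Glo endpoint.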

[10] = Identifying Small Molecule Inhibitors of Pancreatic Cancer Stem Cells (Panc1, Spheroid) (AID 1259359);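 also: compound exposure lasted 48 h before reading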
In short: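 Endpoint: ATP-based luminescence, 48 h drug exposure. Bortezomib at 9.2 uM final as full-kill control; DMSO vehicle as negative control; activity normalized between vehicle and cell-free wells.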

## O=c1[nH]cnc2[nH]ncc12
[1]
  outcome: inactive
[2]
  Potency: inactive
[3]
  outcome: inactive

## NC(N)=NC(=O)c1nc(Cl)c(N)nc1N
[1]
  outcome: inactive
[4]
  Potency: inactive
[2]
  Potency: 25.9 µM (active)
[3]
  outcome: inactive

## CCCc1nn(C)c2c(=O)[nH]c(-c3cc(S(=O)(=O)N4CCN(C)CC4)ccc3OCC)nc12
[1]
  outcome: inactive
[5]
  Potency: inactive
[6]
  Potency: inactive
[7]
  IC50 (viability decrease): inactive
[4]
  Potency: inactive
[2]
  Potency: 13.2 µM (active)

## CCOC(=O)N1CCC(=C2c3ccc(Cl)cc3CCc3cccnc32)CC1
[1]
  outcome: inactive
[4]
  Potency: inactive
[3]
  outcome: inactive

## Cc1[nH]c(=O)c(C#N)cc1-c1ccc2nccn2c1
[1]
  outcome: inactive
[5]
  Potency: inactive
[7]
  IC50 (viability decrease): inactive
[2]
  Potency: inactive
[3]
  outcome: inactive

## NS(=O)(=O)c1cc2c(cc1Cl)NC=NS2(=O)=O
[1]
  outcome: inactive
[4]
  Potency: inactive
[2]
  Potency: inactive

## CN1CCN(CCCN2c3ccccc3Sc3ccc(C(F)(F)F)cc32)CC1
[1]
  outcome: inactive
[4]
  Potency: inactive
[2]
  Potency: inactive

## CCCc1nc2c(C)cc(-c3nc4ccccc4n3C)cc2n1Cc1ccc(-c2ccccc2C(=O)O)cc1
[1]
  outcome: inactive
[8]
  Potency: inactive
[5]
  Potency: inactive
[7]
  IC50 (viability decrease): inactive
[2]
  Potency: inactive

## CCC(C)n1ncn(-c2ccc(N3CCN(c4ccc(OC[C@H]5CO[C@](Cn6cncn6)(c6ccc(Cl)cc6Cl)O5)cc4)CC3)cc2)c1=O (some centres not stated)
[1]
  outcome: inactive
[8]
  Potency: 4.69 µM (active)
[5]
  Potency: inactive
[7]
  IC50 (viability decrease): 5.9 µM (active)
[2]
  Potency: inactive

## Cc1cnc(NC(=O)C2=C(O)c3ccccc3S(=O)(=O)N2C)s1
[1]
  outcome: inactive
[2]
  Potency: inactive

## Cc1cn[nH]c1
[1]
  outcome: inactive
[4]
  Potency: inactive
[2]
  Potency: inactive
[3]
  outcome: inactive

## Cc1c(C)c2c(c(C)c1O)CCC(C)(COc1ccc(CC3SC(=O)NC3=O)cc1)O2 (configuration not stated)
[1]
  outcome: inactive
[5]
  Potency: inactive
[9]
  Potency: inactive
[2]
  Potency: inactive

## Clc1ccc(Nc2nnc(Cc3ccncc3)c3ccccc23)cc1
[1]
  outcome: inactive
[5]
  Potency: inactive
[7]
  IC50 (viability decrease): inactive
[2]
  Potency: inactive

## CNC[C@H](O)c1cccc(O)c1
[1]
  outcome: inactive
[4]
  Potency: inactive
[2]
  Potency: inactive
[3]
  outcome: inactive

## Cc1oncc1C(=O)Nc1ccc(C(F)(F)F)cc1
[1]
  outcome: inactive
[8]
  Potency: inactive
[7]
  IC50 (viability decrease): 11.8 µM (active)
[3]
  outcome: inactive

## C1COC(NC(C2CC2)C2CC2)=N1
[1]
  outcome: inactive
[4]
  Potency: inactive
[2]
  Potency: inactive
[3]
  outcome: inactive

## Clc1cccc(Cl)c1NC1=NCCN1
[1]
  outcome: inactive
[4]
  Potency: inactive
[2]
  Potency: inactive
[3]
  outcome: inactive

## CCN(CC)CCCC(C)Nc1ccnc2cc(Cl)ccc12 (configuration not stated)
[1]
  outcome: inactive
[4]
  Potency: inactive
[2]
  Potency: inactive

## CC(=O)Oc1ccccc1C(=O)O
[1]
  outcome: inactive
[2]
  Potency: inactive
[3]
  outcome: inactive

## Cc1ccccc1C(OCCN(C)C)c1ccccc1 (configuration not stated)
[1]
  outcome: inactive
[4]
  Potency: inactive
[2]
  Potency: inactive
[3]
  outcome: inactive

## O=c1n(CCCN2CCN(c3cccc(Cl)c3)CC2)nc2ccccn12
[1]
  outcome: inactive
[2]
  Potency: inactive
[3]
  outcome: inactive

## N#Cc1ccc(C(c2ccc(C#N)cc2)n2cncn2)cc1
[1]
  outcome: inactive
[8]
  Potency: inactive
[5]
  Potency: inactive
[6]
  Potency: inactive
[7]
  IC50 (viability decrease): inactive
[2]
  Potency: inactive

## CCC(C)(C)C(=O)O[C@H]1C[C@@H](C)C=C2C=C[C@H](C)[C@H](CC[C@@H]3C[C@@H](O)CC(=O)O3)[C@H]21
[1]
  outcome: inactive
[10]
  Potency: inactive
[6]
  Potency: inactive
[7]
  IC50 (viability decrease): 3.17 µM (active)
[2]
  Potency: 16.6 µM (active)

## Cc1[nH]c(=O)c(C#N)cc1-c1ccncc1
[1]
  outcome: inactive
[2]
  Potency: inactive

## COc1ccc2nc(S(=O)Cc3ncc(C)c(OC)c3C)[nH]c2c1 (configuration not stated)
[1]
  outcome: inactive
[5]
  Potency: inactive
[2]
  Potency: inactive

## N=c1nc(N2CCCCC2)cc(N)n1O
[1]
  outcome: inactive

## C#Cc1cccc(Nc2ncnc3cc(OCCOC)c(OCCOC)cc23)c1
[1]
  outcome: inactive
[5]
  Potency: 8.33 µM (active)
[6]
  Potency: 16.6 µM (active)
[7]
  IC50 (viability decrease): 7.43 µM (active)
[9]
  Potency: inactive

## Cc1cc2c(C(C)C)c(O)c(O)c(C=O)c2c(O)c1-c1c(C)cc2c(C(C)C)c(O)c(O)c(C=O)c2c1O
[1]
  outcome: inactive
[7]
  IC50 (viability decrease): 26.4 µM (active)
[2]
  Potency: 11.8 µM (active)

## NNCCc1ccccc1
[1]
  outcome: inactive
[2]
  Potency: inactive

## NC(=O)c1cnccn1
[1]
  outcome: inactive
[4]
  Potency: inactive
[2]
  Potency: inactive
[3]
  outcome: inactive

## Cc1ccc(N(CC2=NCCN2)c2cccc(O)c2)cc1
[1]
  outcome: inactive
[2]
  Potency: inactive

## OC(CN1CCC(Cc2ccc(F)cc2)CC1)c1ccc(Cl)cc1 (configuration not stated)
[1]
  outcome: inactive
[5]
  Potency: inactive
[6]
  Potency: inactive
[7]
  IC50 (viability decrease): inactive
[2]
  Potency: inactive
[3]
  outcome: inactive

## CCc1ccc(CCOc2ccc(CC3SC(=O)NC3=O)cc2)nc1 (configuration not stated)
[1]
  outcome: inactive
[5]
  Potency: inactive
[6]
  Potency: inactive
[2]
  Potency: inactive

## CC(c1cc2ccccc2s1)N(O)C(N)=O (configuration not stated)
[1]
  outcome: inactive
[5]
  Potency: inactive
[6]
  Potency: inactive
[2]
  Potency: inactive
